The text below walks through data of PubChem BioAssay (Tox21).

Assay [1] can be described thus: qHTS assay to identify small molecule antagonists of the glucocorticoid receptor (GR) signaling pathway - cell viability counter screen (AID 720693). Note: nearly all actives have a fitted effect of over 55% in size. On the technique in general: In qHTS, concentration-response curves come from the screen itself.
The nature of assay [2]: qHTS assay for identifying genotoxic compounds that show differential cytotoxicity against isogenic chicken DT40 cell lines with known DNA damage response pathways - wild type cell line (AID 743012). Note: nearly all actives have a fitted effect of over 60% in size. A digest of the protocol: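 Wild-type DT40 cells (300/well) exposed to compounds for 40 hours at 37 C/5% CO2. Viability read by CellTiter-Glo luminescence after 30 min at room temperature.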

Assay [3] can be described thus: qHTS assay for identifying genotoxic compounds that show differential cytotoxicity against isogenic chicken DT40 cell lines with known DNA damage response pathways - Rev3 mutant cell line (AID 743014). Note: nearly all actives have a fitted effect of over 55% in size.
A short description of assay [4]: qHTS assay for identifying genotoxic compounds that show differential cytotoxicity against isogenic chicken DT40 cell lines with known DNA damage response pathways - Rad54/Ku70 mutant cell line (AID 743015). Note: nearly all actives have a fitted effect of over 60% in size. Note: potency is the fitted concentration of half-maximal effect.
Assay [5] is described as follows: qHTS assay to identify small molecule antagonists of the androgen receptor (AR) signaling pathway - cell viability counter screen (AID 743033; note: nearly all actives have a fitted effect of over 45% in size).
A short description of assay [6]: qHTS assay to identify small molecule antagonists of the androgen receptor (AR) signaling pathway using the MDA cell line - cell viability counter screen (AID 743041; note: nearly all actives have a fitted effect of over 45% in size). A digest of the protocol:
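MDA-kb2 AR-luc cells (MMTV-luciferase, AR/GR responsive) treated with compounds plus R1881 agonist for 16 h at 37C. CellTiter-Fluor added at 15.5 h; fluorescence read after 30 min in the same wells.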

The nature of assay [7]: qHTS assay to identify small molecule antagonists of the thyroid receptor (TR) signaling pathway - cell viability counter screen (AID 743064). Note: nearly all actives have a fitted effect of over 50% in size. A digest of the protocol: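 GH3.TRE-Luc rat pituitary cells dosed after 4 hr plating, co-stimulated with T3 at 1 nM final, incubated 23.5 h at 37 C. Viability measured in the same wells by CellTiter-Fluor fluorescence after 30 min further at 37 C.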

The test system of assay [8] is thyroid hormone receptor (rat, GH3 cells). Description: qHTS assay to identify small molecule agonists of the thyroid receptor (TR) signaling pathway (AID 743066; calls by dose curve).
The target in assay [9] is Estrogen receptor (Homo sapiens) (UniProt P03372). Kind of assay: qHTS assay to identify small molecule antagonists of the estrogen receptor alpha (ER-alpha) signaling pathway (AID 743069; active = well fitted curve in the direction sought with a large enough effect in the signal ratio in the repeat runs, not every such curve was filed as active; inconclusive = weak or mixed curves, or effect the other way; inactive = no such curve, though single readings can be large or run the other way; the % refers to the signal ratio). Summed up: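 HEK293 ER-alpha-UAS-bla GripTite cells, held overnight in 2% charcoal-stripped FBS, 5,000 cells/well, preincubated 4 h, then compound plus 17beta-estradiol for 18 h at 37C. Beta-lactamase read by LiveBLAzer B/G FRET substrate, 2 h at room temperature.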

Assay [10] can be described thus: qHTS assay to identify small molecule antagonists of the estrogen receptor alpha (ER-alpha) signaling pathway - cell viability counter screen (AID 743074; calls by dose curve;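 note: HEK293 cells carrying ER-alpha-UAS-bla reporter stimulated with 17beta-estradiol; nearly all actives have a fitted effect of over 45% in size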).
For assay [11], the target named is Estrogen receptor (Homo sapiens) (UniProt P03372). Kind of assay: qHTS assay to identify small molecule agonists of the estrogen receptor alpha (ER-alpha) signaling pathway (AID 743075; calls by dose curve; note: potency is the fitted concentration of half-maximal effect).
For assay [12] the target is unchanged. Kind of assay: qHTS assay to identify small molecule agonists of the estrogen receptor alpha (ER-alpha) signaling pathway using the BG1 cell line (AID 743079). Note: nearly all actives have a fitted effect of over 20% in size. Note: potency is the fitted concentration of half-maximal effect.
Assay [13] in a line: qHTS assay to identify small molecule antagonists of the estrogen receptor alpha (ER-alpha) signaling pathway using the BG1 cell line (AID 743080; calls by dose curve;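 note: BG1 cells stimulated with 17beta-estradiol alongside compound; nearly all actives have a fitted effect of over 25% in size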; note: potency is the fitted concentration of half-maximal effect). A digest of the protocol: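 Luminescence from a 4×ERE-luciferase reporter in BG1-Luc-4E2 cells served as read-out. Cells, pre-cultured 5 days in stripped-serum phenol-red-free medium, were exposed to compound with 17beta-estradiol co-stimulation for 21.5 h at 37 C.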

Assay [14] can be described thus: qHTS assay to identify small molecule antagonists of the estrogen receptor alpha (ER-alpha) signaling pathway using the BG1 cell line - cell viability counter screen (AID 743081).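 Note: compound given together with 17beta-estradiol as the ER stimulus; series mostly up to about 70 µM; nearly all actives have a fitted effect of over 45% in size.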
The next assay addresses Aromatase (Homo sapiens) (UniProt P11511). Kind of assay: qHTS assay to identify aromatase inhibitors (AID 743083). Note: series mostly up to about 70 µM; nearly all actives have a fitted effect of over 55% in size.
Assay [15] can be described thus: qHTS assay to identify small molecule antagonists of the thyroid receptor (TR) signaling pathway (AID 743065). Note: series mostly up to about 70 µM; nearly all actives have a fitted effect of over 55% in size. Summed up:
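GH3.TRE-Luc rat pituitary cells (two TREs driving luciferase) were dosed with compound, then stimulated with 1 nM T3 (final) for 23.5 h at 37 C. ONE-Glo luminescence was the read-out, with CellTiter-Fluor fluorescence as the cytotoxicity counter-screen.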

Assay [16] addresses Androgen receptor (Homo sapiens) (UniProt P10275). Description: qHTS assay to identify small molecule antagonists of the androgen receptor (AR) signaling pathway (AID 743035; active = well fitted inhibition curve with a large enough effect in the signal ratio in the repeat runs, not every such curve was filed as active; inconclusive = weak or mixed curves, or effect the other way; inactive = no such curve, though single readings can be large or run the other way; the % refers to the signal ratio). A digest of the protocol:
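HEK293 cells stably carrying UAS-beta-lactamase reporter, 2,000/well, given compounds plus R1881 agonist and incubated 16 h at 37C. LiveBLAzer B/G FRET substrate then added for 2 h at room temperature before fluorescence reading.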

The target is the same in assay [17]. Description: qHTS assay to identify small molecule agonists of the androgen receptor (AR) signaling pathway (AID 743036; active = well fitted activation curve with a large enough effect in the signal ratio in the repeat runs, with a control signal flat, not every such curve was filed as active; inconclusive = weak or mixed curves, or effect the other way; inactive = no such curve, though single readings can be large or run the other way; the % refers to the signal ratio). Summed up: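 AR-UAS-bla HEK293 cells, plated 4 h before dosing, were treated with compound for 16 h at 37C. beta-Lactamase reporter read after 2 h with LiveBLAzer B/G FRET substrate at room temperature.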
Assay [18] has the same target. Kind of assay: qHTS assay to identify small molecule agonists of the androgen receptor (AR) signaling pathway using the MDA cell line (AID 743040; note: nearly all actives have a fitted effect of over 20% in size). A digest of the protocol:
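MDA-kb2 breast carcinoma cells carrying MMTV-luciferase (responsive to AR and GR), plated 5 h then treated 16 h with compounds at 37C, 0% CO2. Read-out was ONE-Glo luminescence after 30 min at room temperature.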

For assay [19] the target is unchanged. Description: qHTS assay to identify small molecule antagonists of the androgen receptor (AR) signaling pathway using the MDA cell line (AID 743042; note: nearly all actives have a fitted effect of over 55% in size). A digest of the protocol:
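MDA-kb2 breast carcinoma cells carrying MMTV-luciferase (AR/GR responsive) were co-treated with compounds and the agonist R1881 for 16 h at 37C. Inhibition read as ONE-Glo luminescence; CellTiter-Fluor fluorescence measured in parallel for cytotoxicity.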

Several values for one entry are separate records, joined by “and”; a condition that tells them apart may be missing. Equal entries are not always repeated. Some compounds were tested as several samples or in several runs, with calls that do not always agree. Activity calls are given as the source filed them. Unless noted, calls come from the whole dose curve; as a rule, active = well fitted curve in the direction sought with a large enough effect in the repeat runs; inconclusive = weak or mixed curves; inactive = no such curve, though single readings can be large; an effect the other way counts as inactive or inconclusive.

Chain of Androgen receptor (Homo sapiens) (P10275 whole entry, looked up): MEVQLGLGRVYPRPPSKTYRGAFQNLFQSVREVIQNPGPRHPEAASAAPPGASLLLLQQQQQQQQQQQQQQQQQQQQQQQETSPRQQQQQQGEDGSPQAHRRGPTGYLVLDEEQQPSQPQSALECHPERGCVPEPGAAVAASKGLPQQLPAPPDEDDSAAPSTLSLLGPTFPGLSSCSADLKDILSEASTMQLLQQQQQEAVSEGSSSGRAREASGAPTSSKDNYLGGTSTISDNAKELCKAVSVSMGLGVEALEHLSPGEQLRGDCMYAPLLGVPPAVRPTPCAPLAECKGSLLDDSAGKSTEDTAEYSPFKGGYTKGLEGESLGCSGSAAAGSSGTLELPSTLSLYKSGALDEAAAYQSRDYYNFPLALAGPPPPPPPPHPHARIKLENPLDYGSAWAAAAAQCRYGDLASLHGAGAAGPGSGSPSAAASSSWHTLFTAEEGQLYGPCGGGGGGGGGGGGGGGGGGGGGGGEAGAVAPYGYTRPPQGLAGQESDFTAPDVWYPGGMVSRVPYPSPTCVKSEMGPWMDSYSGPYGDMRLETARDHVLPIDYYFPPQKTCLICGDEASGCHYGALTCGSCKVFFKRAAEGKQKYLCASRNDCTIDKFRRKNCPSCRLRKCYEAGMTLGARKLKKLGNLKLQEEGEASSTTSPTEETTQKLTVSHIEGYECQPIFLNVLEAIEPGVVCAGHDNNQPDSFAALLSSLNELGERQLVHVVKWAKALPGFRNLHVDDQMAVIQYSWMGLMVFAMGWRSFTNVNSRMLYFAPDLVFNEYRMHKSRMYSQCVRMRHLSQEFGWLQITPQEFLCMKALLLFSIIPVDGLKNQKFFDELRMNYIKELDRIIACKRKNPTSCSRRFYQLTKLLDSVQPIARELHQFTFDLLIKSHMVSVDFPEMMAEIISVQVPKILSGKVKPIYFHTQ
Chain of Estrogen receptor (Homo sapiens) (P03372 whole entry, looked up): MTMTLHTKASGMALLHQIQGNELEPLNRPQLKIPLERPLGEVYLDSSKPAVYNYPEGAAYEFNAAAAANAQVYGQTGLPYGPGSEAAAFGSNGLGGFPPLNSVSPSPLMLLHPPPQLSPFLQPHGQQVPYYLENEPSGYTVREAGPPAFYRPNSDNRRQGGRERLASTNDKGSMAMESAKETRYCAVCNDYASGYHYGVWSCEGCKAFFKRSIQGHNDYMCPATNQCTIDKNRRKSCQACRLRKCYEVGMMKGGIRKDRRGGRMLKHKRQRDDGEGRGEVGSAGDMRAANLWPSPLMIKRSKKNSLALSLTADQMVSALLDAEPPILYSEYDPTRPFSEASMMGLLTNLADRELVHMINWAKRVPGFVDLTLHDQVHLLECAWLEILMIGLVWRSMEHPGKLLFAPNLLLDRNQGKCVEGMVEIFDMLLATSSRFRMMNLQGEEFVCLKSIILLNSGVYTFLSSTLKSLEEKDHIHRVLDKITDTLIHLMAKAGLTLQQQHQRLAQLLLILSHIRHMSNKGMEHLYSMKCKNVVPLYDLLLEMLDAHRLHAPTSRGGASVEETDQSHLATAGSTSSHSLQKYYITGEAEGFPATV
Chain of Aromatase (Homo sapiens) (P11511 whole entry, looked up): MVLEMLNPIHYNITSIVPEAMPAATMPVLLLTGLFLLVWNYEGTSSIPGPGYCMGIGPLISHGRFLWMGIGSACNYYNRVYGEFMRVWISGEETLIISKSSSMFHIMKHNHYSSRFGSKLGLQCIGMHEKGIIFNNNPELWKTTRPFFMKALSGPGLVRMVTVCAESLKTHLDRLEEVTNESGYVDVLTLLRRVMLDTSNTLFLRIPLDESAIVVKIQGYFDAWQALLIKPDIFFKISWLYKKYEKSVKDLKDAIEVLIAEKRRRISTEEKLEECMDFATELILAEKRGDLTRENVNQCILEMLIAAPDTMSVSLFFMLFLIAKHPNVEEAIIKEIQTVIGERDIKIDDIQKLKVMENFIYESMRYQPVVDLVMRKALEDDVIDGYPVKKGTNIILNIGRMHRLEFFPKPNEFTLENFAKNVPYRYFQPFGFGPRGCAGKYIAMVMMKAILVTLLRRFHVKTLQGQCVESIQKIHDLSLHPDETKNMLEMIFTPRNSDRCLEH

Turning to `Cn1cc(-c2ccccc2)c(=O)c(-c2cccc(C(F)(F)F)c2)c1`, the molecule was classed as inactive in assay [1], in [5], in assay [6], in assay [8] and in assay [14]. Also, the Potency entry in [2], in assay [3], in [7], in [9], in assay [10] and in [11] was “inactive” in each case. For the same molecule, the Potency result (in assay [12]; in assay [13]; in the assay with Aromatase (Homo sapiens)) was “inactive” each time. In addition, the Potency in assay [4] is 61.1 µM (active).
Turning to `O=NN1CCCCCCC1`, the call in assay [1], in assay [5], in assay [6], in [8] and in assay [14] was inactive. For the same molecule, the Potency entry in assay [2], in assay [3], in assay [4], in assay [7], in [15] and in assay [9] was “inactive” in each case. Further, the Potency result (in assay [10]; in [11]; in assay [13]; with Aromatase (Homo sapiens)) was “inactive” in each case.
With `[N-]=[N+]=[N-]`, the outcome in assay [1], in [5], in assay [17], in [18], in [6] and in assay [19] was inactive. In addition, the call in [8] and in [14] was inactive. Also, the Potency entry in [3], in [4], in assay [16], in assay [7], in assay [15] and in [9] was “inactive” each time. The Potency entry (in [10]; in assay [11]; in assay [12]; with Aromatase (Homo sapiens)) was “inactive” each time. Moreover, the Potency result in assay [13] is “inactive and 68.6 µM (active)”.
For the molecule `ClCc1cccnc1`, the call in [1], in assay [5], in assay [6], in assay [8] and in assay [14] was inactive. In addition, the Potency result in [3], in [4], in [7], in [15], in assay [9] and in assay [10] was “inactive” in each case. In addition, the Potency result (in assay [11]; in [12]; in assay [13]; in the assay with Aromatase (Homo sapiens)) was “inactive” each time.
As for `O=S(=O)(c1ccc(O)cc1)c1ccc(O)cc1`, the molecule was classed as inactive in [1], in assay [5], in [6], in assay [8] and in assay [14]. Besides, the Potency entry in [3], in [4], in assay [7], in assay [15], in [9] and in assay [10] was “inactive” in each case. Besides, the Potency entry (in assay [13]; in the assay with Aromatase (Homo sapiens)) was “inactive” throughout. The Potency in assay [11] was 15.6 µM [inconclusive] (active) and 24.5 µM [inconclusive] (active); in assay [12] it was 3.88 µM (active) and 1.93 µM (active).
Turning to `Cc1cccc([N+](=O)[O-])c1`, the result in [1], in assay [5], in assay [6] and in assay [14] was inactive. Moreover, the Potency result in [3], in assay [4], in assay [7], in assay [9], in assay [10] and in [12] was “inactive” in each case. In addition, the Potency entry in assay [13] was “inactive”.
As to `c1ccc2c(c1)oc1ccccc12`, the outcome in [1], in [5], in [6], in assay [8] and in assay [14] was inactive. Also, the Potency result in assay [3], in assay [4], in assay [7], in assay [15] and in assay [10] was “inactive” each time.
`C=CC(N)=O`: the molecule was classed as inactive in [1], in [5], in [6] and in assay [14]. For the same molecule, the Potency entry in assay [7], in assay [9], in assay [10], in assay [11], in [12] and in [13] was “inactive” in each case. The Potency entry with Aromatase (Homo sapiens) is “inactive”.
As for `CCC[N+](=O)[O-]`, the outcome in assay [1], in [5], in assay [6], in assay [8] and in assay [14] was inactive. The Potency result (in assay [3]; in assay [4]; in assay [7]; in [15]; in assay [10]; with Aromatase (Homo sapiens)) was “inactive” in each case.
On to `CN(N=O)c1ccccc1`, for which the result in assay [1], in assay [5], in assay [6], in assay [8] and in assay [14] was inactive. The Potency result in assay [3], in assay [4], in [7], in [15], in assay [9] and in [10] was “inactive” throughout. Moreover, the Potency result (in assay [11]; in assay [12]; in [13]; in the assay with Aromatase (Homo sapiens)) was “inactive” each time.
